This passage reports activity change, negative = inhibition results from PubChem BioAssay AID1259415 (National Center for Advancing Translational Sciences (NCATS), 2018).

Each structure is given as a SMILES string. Among all 410,000 compounds or so, about 18,000 (4.4%) were called active. Inconclusive results (about 7%) are left out. The sample as a whole holds a higher share of actives than the screen did. A number with no mark means an inactive call. Cut-off read from the data, not from the text of the source: active = activity change below about -60%; inconclusive = no clear call, values can overlap the other calls; inactive = above about -39%.
% is set by controls: 0 for no effect and ±100 for the full control effect.

The experiment can be described thus: qHTS Assay for inhibitors of the human cytomegalovirus (HCMV). To be noted: HFF cells, HCMV-luciferase reporter, 72 h; at 57.5 µM; hits give low values. An outline of the steps:
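HFF cells seeded 16 h at 37C, treated with compounds, infected with luciferase-reporter HCMV at MOI 1 PFU/cell; luciferase read at 72 h post infection, normalized to buffer-only and Salinomycin controls.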
For orientation: Quantitative high-throughput screening tests each substance at several concentrations.
As to `O=C(CSc1nnnn1C1CCCC1)Nc1ccc2c(c1)OCCO2`, the activity change, negative = inhibition is 15.2%.
In the case of `COc1cccc(CN2CCc3nc(SCC(=O)Nc4ccccc4)[nH]c(=O)c3C2)c1`, the activity change, negative = inhibition was 4.11%.
Turning to `Cn1nnnc1SCC(=O)Nc1sccc1C(N)=O`, the activity change, negative = inhibition was 3.24%.
The same measure for `CC(C)CCN(C(=O)Nc1ccc(Cl)c(Cl)c1)C(C)c1cccs1` (configuration not stated): 15.6%; for `S=c1[nH]nc2c3c4c(sc3ncn12)CCCC4`: -26.7%; for `CN(c1ccccc1)S(=O)(=O)c1ccc(C(=O)N2CCN(c3ccccc3Cl)CC2)cc1`: -25.5%.
As for `Cc1c(Cl)c([N+](=O)[O-])nn1Cc1ccc(C(=O)N/N=C\c2cc(Cl)ccc2O)o1`, the figure is -93.7% (active); as for `Cc1cccc(NC(=O)CSc2ncc(-c3ccccc3)[nH]2)c1C`, 45.4%.
As for `O=C(CN1C(=O)c2ccccc2S1(=O)=O)N1CCc2ccccc21`, the figure is -93.9% (active).
With `COc1ccc(CCCNC(=O)C2Cc3c(-c4cccc(C(N)=O)c4)ccnc3O2)cc1` (configuration not stated), the activity change, negative = inhibition is -20.5%.
`CCOC(=O)c1ccc(NC(=O)C2CCN(S(=O)(=O)c3ccc4c(c3)CCCC(=O)N4)CC2)cc1`: the activity change, negative = inhibition was -34.6%.
The same measure for `Cc1ccc(OCC(=O)Nc2ccc(NC(=O)c3cccs3)cc2)c(C)c1`: -90.8% (active).
Regarding `Cc1cc(C)cc(NC(=O)Cn2nc(N3CCN(c4ccccc4)CC3)ccc2=O)c1`, the activity change, negative = inhibition was -10.6%.
The same measure for `O=C1Cc2cc(S(=O)(=O)Nc3ccc(OC(F)(F)F)cc3)cc3c2N1CCC3`: 14.6%.
Turning to `O=C(/C=C/c1ccc([N+](=O)[O-])o1)NNC(=O)c1ccc(F)cc1`, the activity change, negative = inhibition was -99.5% (active).
As for `CCc1ccc(NC(=O)CCNS(=O)(=O)c2cccs2)cc1`, the figure is 24.2%; as for `COCCn1c(CN2CCC(Cc3ccccc3)CC2)nc2c1c(=O)n(C)c(=O)n2C`, -64.7% (active).
As for `CCN(CC)C(=O)C1=C(C)N(Cc2ccc(C(C)(C)C)cc2)C(=O)C(CC(=O)NCc2cccc3ccccc23)C1` (configuration not stated), the figure is 16.5%.
As for `O=C(NC1CCN(Cc2ccccc2)CC1)c1cc(Br)c(Br)[nH]1`, the figure is -22.7%; as for `Cc1ccc(OCC(O)CN2CCN(CC(O)COc3ccc(C)cc3Cl)CC2)c(Cl)c1` (configuration not stated), -4.14%; as for `Cc1cc2cc3n(c2nn1)N=C(Cl)CC3`, -74.2% (active).
For the compound `COc1ccc(Cl)cc1NC(=O)CN(C)C(=O)c1cc(-c2cccs2)nn1-c1ccccc1`, the activity change, negative = inhibition is -21.5%.
In the case of `CC(C)(C)CC(C)(C)NCC(O)COCCOc1ccc(Br)cc1` (configuration not stated), the activity change, negative = inhibition was -100% (active).
As for `COc1ccc(-c2nc3c(c(SCC(=O)Nc4ccc(C(=O)O)cc4)n2)Cc2ccccc2O3)cc1`, the figure is 42.3%.
As for `COc1ccc(OC)c(NC(=O)C2CCCN(S(=O)(=O)c3ccc4c(c3)CCCC(=O)N4)C2)c1` (configuration not stated), the figure is 5.92%; as for `Cc1nc2ccccc2cc1OCc1ccc(F)cc1`, -82.9% (active).
In the case of `CC(C)c1nccn1S(=O)(=O)c1cc([N+](=O)[O-])ccc1Cl`, the activity change, negative = inhibition is -7.9%.
The same measure for `CNc1ccc(-c2nc(-c3ccco3)no2)cc1[N+](=O)[O-]`: 102%; for `Cc1cc(C)cc(NS(=O)(=O)c2ccc(Oc3ncc(C(F)(F)F)cc3Cl)cc2)c1`: -17.1%.
As for `O=C(NN=CC=Cc1ccccc1)C(O)C(O)C(=O)NN=CC=Cc1ccccc1` (configuration not stated), the figure is -99% (active); as for `CCN(CC)S(=O)(=O)c1ccc(C)c(NC(=O)COc2ccc(Br)cc2Cl)c1`, 24.1%; as for `CCOC(=O)CSc1nnc(CNC(=O)Cc2ccccc2)n1-c1ccccc1OC`, -26.6%.
Regarding `O=C(/C=C/c1ccccc1)Oc1coc(CSc2ncccn2)cc1=O`, the activity change, negative = inhibition was 9.32%.
The same measure for `Cc1[nH]c2ccccc2c1C(=O)C(=O)NCc1nnnn1-c1cccc(F)c1`: -19%; for `CCC(CC)C(=O)N1CCc2cc(OC)c(OC)cc2C1COc1ccc(F)cc1` (configuration not stated): -15.5%.
As for `O=C(Nc1c(-c2ccc(F)cc2)nc2ccccn12)c1cccc(F)c1`, the figure is -69.4% (active); as for `CCOC(=O)C1CCCN(CC(=O)Nc2cc(C)c3c(=O)oc4ccccc4c3n2)C1` (configuration not stated), 17.3%.
With `COc1ccccc1CNC(=O)c1ccc(NC(=O)N2CC(C)Sc3ccccc32)cc1` (configuration not stated), the activity change, negative = inhibition is -6.59%.
Consider `Cn1c(C(=O)Nc2cccc(C(F)(F)F)c2)cc2c(=O)n3ccccc3nc21`, for which the activity change, negative = inhibition was 63.8%.
In the case of `CC(C)(CSc1nncn1/N=C/c1ccco1)NS(=O)(=O)c1ccc(Cl)cc1`, the activity change, negative = inhibition is -28.3%.
`CCOc1ccc(C(=O)NCC(=O)N2CCCCCCC2)cc1OCC`: the activity change, negative = inhibition is -11.3%.
With `O=C(CCS(=O)(=O)c1ccc2c(c1)NC(=O)CO2)Nc1cccc(C(F)(F)F)c1`, the activity change, negative = inhibition is -106% (active).
As for `O=C(c1ccco1)N1CCN(C(=O)C2CCCN(S(=O)(=O)c3cccc4nsnc34)C2)CC1` (configuration not stated), the figure is -12.2%; as for `CCCNS(=O)(=O)c1ccc(CCC(=O)N2CCCC2)cc1`, -28.5%; as for `O=C(Nc1ccc(Br)cc1)c1ccc(Br)c(S(=O)(=O)NCc2ccccc2)c1`, -106% (active).
The same measure for `CCOC(=O)c1ccc(NC(=O)CC2C(=O)N(c3cccc(OC)c3)C(=O)N2C2CCCCC2)cc1` (configuration not stated): -1.63%; for `Cc1ccc(-n2nc(C)c(C(=O)O)c2-n2cccc2)cc1`: 3.17%.
